# Data published in publication PMC11006913.
# Residue numbers refer to the chain shown, from its start.
# Columns and labels:
# Experiment in all cases: PBM; 200 nM protein, PBS
# Details in all cases: dsDNA, one strand shown
# [1] = molecular target: T1, SIX6 (Homo sapiens, UniProt O95475 114-200, L167I)
# T1 sequence: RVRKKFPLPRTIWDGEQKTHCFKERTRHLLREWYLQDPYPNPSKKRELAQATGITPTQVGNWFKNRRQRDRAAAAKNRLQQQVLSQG
# [2] = molecular target: T2, SIX6 (Homo sapiens, UniProt O95475 114-200, L143V)
# T2 sequence: T1 sequence with L30V, I54L
# [3] = molecular target: T3, SIX6 (Homo sapiens, UniProt O95475 114-200, H141N)
# T3 sequence: T1 sequence with H28N, I54L
# [4] = molecular target: T4, SIX6 (Homo sapiens, UniProt O95475 114-200, T165P)
# T4 sequence: T1 sequence with T52P, I54L
# [5] = molecular target: T5, SIX6 (Homo sapiens, UniProt O95475 114-200, L167M)
# T5 sequence: T1 sequence with I54M
# [6] = molecular target: T6, SIX6 (Homo sapiens, UniProt O95475 114-200, L143M)
# T6 sequence: T1 sequence with L30M, I54L
# [7] = molecular target: T7, SIX6 (Homo sapiens, UniProt O95475 114-200, L143I)
# T7 sequence: T1 sequence with L30I, I54L
# [8] = molecular target: T8, SIX6 (Homo sapiens, UniProt O95475 114-200, T165G)
# T8 sequence: T1 sequence with T52G, I54L
# [9] = molecular target: T9, SIX6 (Homo sapiens, UniProt O95475 114-200, T139Q)
# T9 sequence: T1 sequence with T26Q, I54L
# [10] = molecular target: T10, SIX6 (Homo sapiens, UniProt O95475 114-200, T165A)
# T10 sequence: T1 sequence with T52A, I54L
# [11] = molecular target: T11, SIX6 (Homo sapiens, UniProt O95475 114-200, L167V)
# T11 sequence: T1 sequence with I54V
# [12] = molecular target: T12, SIX6 (Homo sapiens, UniProt O95475 114-200)
# T12 sequence: T1 sequence with I54L
# [13] = molecular target: T13, SIX6 (Homo sapiens, UniProt O95475 114-200, T165I)
# T13 sequence: T1 sequence with T52I, I54L
Sequence,binding signal [1],binding signal [2],binding signal [3],binding signal [4],binding signal [5],binding signal [6],binding signal [7],binding signal [8],binding signal [9],binding signal [10],binding signal [11],binding signal [12],binding signal [13]
ATGGCCCG,"8.97 upbm affinity estimate (log intensity, higher = more binding, comparable within an allelic series)","8.9 upbm affinity estimate (log intensity, higher = more binding, comparable within an allelic series)","9.08 upbm affinity estimate (log intensity, higher = more binding, comparable within an allelic series)","9.03 upbm affinity estimate (log intensity, higher = more binding, comparable within an allelic series)","9 upbm affinity estimate (log intensity, higher = more binding, comparable within an allelic series)","8.97 upbm affinity estimate (log intensity, higher = more binding, comparable within an allelic series)","8.99 upbm affinity estimate (log intensity, higher = more binding, comparable within an allelic series)","9.03 upbm affinity estimate (log intensity, higher = more binding, comparable within an allelic series)","9.09 upbm affinity estimate (log intensity, higher = more binding, comparable within an allelic series)","8.99 upbm affinity estimate (log intensity, higher = more binding, comparable within an allelic series)","8.99 upbm affinity estimate (log intensity, higher = more binding, comparable within an allelic series)","9 upbm affinity estimate (log intensity, higher = more binding, comparable within an allelic series)","9.05 upbm affinity estimate (log intensity, higher = more binding, comparable within an allelic series)"
GATCCAGA,"10.5 upbm affinity estimate (log intensity, higher = more binding, comparable within an allelic series)","10 upbm affinity estimate (log intensity, higher = more binding, comparable within an allelic series)","10.4 upbm affinity estimate (log intensity, higher = more binding, comparable within an allelic series)","9.57 upbm affinity estimate (log intensity, higher = more binding, comparable within an allelic series)","10.1 upbm affinity estimate (log intensity, higher = more binding, comparable within an allelic series)","10.3 upbm affinity estimate (log intensity, higher = more binding, comparable within an allelic series)","10.1 upbm affinity estimate (log intensity, higher = more binding, comparable within an allelic series)","10.4 upbm affinity estimate (log intensity, higher = more binding, comparable within an allelic series)","10.6 upbm affinity estimate (log intensity, higher = more binding, comparable within an allelic series)","10.4 upbm affinity estimate (log intensity, higher = more binding, comparable within an allelic series)","10.3 upbm affinity estimate (log intensity, higher = more binding, comparable within an allelic series)","10.5 upbm affinity estimate (log intensity, higher = more binding, comparable within an allelic series)","10.3 upbm affinity estimate (log intensity, higher = more binding, comparable within an allelic series)"
GGCCCCAA,"8.91 upbm affinity estimate (log intensity, higher = more binding, comparable within an allelic series)","8.77 upbm affinity estimate (log intensity, higher = more binding, comparable within an allelic series)","8.92 upbm affinity estimate (log intensity, higher = more binding, comparable within an allelic series)","9.01 upbm affinity estimate (log intensity, higher = more binding, comparable within an allelic series)","8.96 upbm affinity estimate (log intensity, higher = more binding, comparable within an allelic series)","8.92 upbm affinity estimate (log intensity, higher = more binding, comparable within an allelic series)","8.81 upbm affinity estimate (log intensity, higher = more binding, comparable within an allelic series)","8.9 upbm affinity estimate (log intensity, higher = more binding, comparable within an allelic series)","9.04 upbm affinity estimate (log intensity, higher = more binding, comparable within an allelic series)","8.9 upbm affinity estimate (log intensity, higher = more binding, comparable within an allelic series)","8.9 upbm affinity estimate (log intensity, higher = more binding, comparable within an allelic series)","8.82 upbm affinity estimate (log intensity, higher = more binding, comparable within an allelic series)","8.91 upbm affinity estimate (log intensity, higher = more binding, comparable within an allelic series)"
TAGTATCA,"11.3 upbm affinity estimate (log intensity, higher = more binding, comparable within an allelic series)","10.6 upbm affinity estimate (log intensity, higher = more binding, comparable within an allelic series)","11.1 upbm affinity estimate (log intensity, higher = more binding, comparable within an allelic series)","10 upbm affinity estimate (log intensity, higher = more binding, comparable within an allelic series)","10.8 upbm affinity estimate (log intensity, higher = more binding, comparable within an allelic series)","11 upbm affinity estimate (log intensity, higher = more binding, comparable within an allelic series)","10.4 upbm affinity estimate (log intensity, higher = more binding, comparable within an allelic series)","11.3 upbm affinity estimate (log intensity, higher = more binding, comparable within an allelic series)","11.3 upbm affinity estimate (log intensity, higher = more binding, comparable within an allelic series)","11.2 upbm affinity estimate (log intensity, higher = more binding, comparable within an allelic series)","11.1 upbm affinity estimate (log intensity, higher = more binding, comparable within an allelic series)","11 upbm affinity estimate (log intensity, higher = more binding, comparable within an allelic series)","11 upbm affinity estimate (log intensity, higher = more binding, comparable within an allelic series)"
ATATCATG,"11.1 upbm affinity estimate (log intensity, higher = more binding, comparable within an allelic series)","10.4 upbm affinity estimate (log intensity, higher = more binding, comparable within an allelic series)","11.1 upbm affinity estimate (log intensity, higher = more binding, comparable within an allelic series)","9.92 upbm affinity estimate (log intensity, higher = more binding, comparable within an allelic series)","10.8 upbm affinity estimate (log intensity, higher = more binding, comparable within an allelic series)","10.9 upbm affinity estimate (log intensity, higher = more binding, comparable within an allelic series)","10.4 upbm affinity estimate (log intensity, higher = more binding, comparable within an allelic series)","11.1 upbm affinity estimate (log intensity, higher = more binding, comparable within an allelic series)","11.2 upbm affinity estimate (log intensity, higher = more binding, comparable within an allelic series)","11 upbm affinity estimate (log intensity, higher = more binding, comparable within an allelic series)","11 upbm affinity estimate (log intensity, higher = more binding, comparable within an allelic series)","11 upbm affinity estimate (log intensity, higher = more binding, comparable within an allelic series)","11 upbm affinity estimate (log intensity, higher = more binding, comparable within an allelic series)"
ATATCCCC,"10.9 upbm affinity estimate (log intensity, higher = more binding, comparable within an allelic series)","10.3 upbm affinity estimate (log intensity, higher = more binding, comparable within an allelic series)","10.9 upbm affinity estimate (log intensity, higher = more binding, comparable within an allelic series)","9.7 upbm affinity estimate (log intensity, higher = more binding, comparable within an allelic series)","10.9 upbm affinity estimate (log intensity, higher = more binding, comparable within an allelic series)","10.9 upbm affinity estimate (log intensity, higher = more binding, comparable within an allelic series)","10.3 upbm affinity estimate (log intensity, higher = more binding, comparable within an allelic series)","10.9 upbm affinity estimate (log intensity, higher = more binding, comparable within an allelic series)","10.9 upbm affinity estimate (log intensity, higher = more binding, comparable within an allelic series)","10.8 upbm affinity estimate (log intensity, higher = more binding, comparable within an allelic series)","10.7 upbm affinity estimate (log intensity, higher = more binding, comparable within an allelic series)","10.9 upbm affinity estimate (log intensity, higher = more binding, comparable within an allelic series)","10.9 upbm affinity estimate (log intensity, higher = more binding, comparable within an allelic series)"
